Results reported in PubChem BioAssay (NCI).
“And” between values parts separate entries of the source, which are not always exact repeats. Equal values may be shown once. The panel holds about 83,000 compounds, 20% with a hit somewhere; the sample as a whole holds those more often.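 Method: cells in 96-well plates; compound added at one concentration; 48 h incubation; percent growth measured; values under 10 scored active.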 The source made the active and inactive calls.

These molecules were tested on IGROV1 ovarian (assay: NCI-60 one-dose screen, 48 h (100 = growth as untreated, 0 = no growth, -100 = all killed)). Conditions: 10 µM.

Compound	growth
Cn1c(O)c(N=O)c(=O)n(C)c1=O	111% (inactive) and 114% (inactive)
O=C1C=Cc2ccccc2C1=O	77.7% (inactive)
C[C@]12CC[C@H]3[C@@H](CCC4=CC(=O)CC[C@@H]43)[C@@H]1CC[C@@H]2OC(=O)N(CCCl)N=O	-2.36% (active)
Oc1c(Cl)cc(Cl)c2ccccc12.[Cu+2]	74.8% (inactive)

What follows are molecules tested on OVCAR-3 ovarian in the same assay as above. Conditions: 10 µM.

Compound	growth
Cn1c(O)c(N=O)c(=O)n(C)c1=O	101% (inactive) and 94.8% (inactive)
NNc1ccccc1	97.7% (inactive)
O=C1C=Cc2ccccc2C1=O	96.9% (inactive)
COc1cc(/C=C/[N+](=O)[O-])cc(Br)c1OC	69.9% (inactive)
C[C@]12CC[C@H]3[C@@H](CCC4=CC(=O)CC[C@@H]43)[C@@H]1CC[C@@H]2OC(=O)N(CCCl)N=O	89.9% (inactive)
Cc1cc(C(C)(C)c2ccc(O)c(C)c2)ccc1O	85.9% (inactive)
CC[C@@H](C)[C@@H]1NC(=O)C(NC(=O)C(CC(C)C)N(C)C(=O)C2CCCN2C(=O)C(C)O)C(C)OC(=O)C(Cc2ccc(OC)cc2)N(C)C(=O)C2CCCN2C(=O)C(CC(C)C)NC(=O)C(C)C(=O)C(C(C)C)OC(=O)C[C@H]1O (stereo not given in full)	-39.6% (active)
S=C=NCCc1ccccc1	72% (inactive)
O=C1CCC(=O)N1SC(Cl)(Cl)Cl	122% (inactive)
O=[N+]([O-])c1cc[n+]([O-])c2ccccc12	4.56% (active)
O=C(CBr)Nc1ccccc1	98.3% (inactive)
CN(C)CC1(N)C(=O)NC(=O)NC1=O	113% (inactive)
C/C(=C\c1ccc(Cl)c(Cl)c1)[N+](=O)[O-]	-97.7% (active) and 107% (inactive)
O=[N+]([O-])c1ccc(N(CCO)CCO)c2c1no[n+]2[O-]	-65.9% (active)
O=[N+]([O-])c1ccc(N2CCOCC2)c2c1no[n+]2[O-]	-34.3% (active)
C/C1=C\[C@H](C)C[C@H](C)OC(=O)C[C@H](c2ccc(O)cc2)NC(=O)[C@@H](Cc2c(Br)[nH]c3ccccc23)N(C)C(=O)[C@H](C)NC(=O)[C@@H](C)C1	-44.9% (active)
COc1ccc(/C=C\[N+](=O)[O-])cc1OC	55.6% (inactive) and 37% (inactive)
[O-][n+]1ccccc1S	16.9% (inactive)
COC12c3c(C)cc(O)c4c(=O)occ(c34)C(=O)C1C13COC(=O)c4c(O)cc(C)c(c41)C(=O)C2C3OC(C)=O (stereo not given)	105% (inactive)
COC(=O)C1C(O)C(C)C(O)C(C)/C=C\C=C(C)C(=O)Nc2c(C)c(OC(C)=O)c3c(c2O)C(=O)C(C)=C2OCOC(=C23)C(C)=CC(C)(O)C(O)C(C)C1O (stereo not given)	105% (inactive)
C=C1C(=O)O[C@@H]2C[C@@H](C)[C@@H]3C=CC(=O)[C@@]3(C)[C@@H](O)[C@H]12	-100% (active)
CC/C(=C/c1ccc(OC)cc1)[N+](=O)[O-]	-54.6% (active)
CCOP(=O)(OCC)/C(C#N)=C/c1ccc(Br)cc1	112% (inactive)
O=[N+]([O-])/C=C/c1ccc(Cl)cc1[N+](=O)[O-]	-31.5% (active)
Oc1c(Cl)cc(Cl)c2ccccc12.[Cu+2]	79.7% (inactive)
CN(CCCl)c1ccc(/C=C/C2=[N+](C)c3ccccc3C2(C)C)cc1	-10.6% (active)
Cc1ccc(NC(=O)CBr)cc1	112% (inactive)
COC(C(=O)C(O)C(C)O)C1Cc2cc3cc(OC4CC(OC(C)=O)C(OC5CC(O)C(OC)C(C)O5)C(C)O4)cc(O)c3c(O)c2C(=O)C1OC1CC(OC2CC(OC3CC(C)(O)C(OC(=O)C(C)C)C(C)O3)C(O)C(C)O2)C(O)C(C)O1 (stereo not given)	-4.25% (active)

The molecules below were run on HS 578T breast in the same assay as above. Conditions: 10 µM.

Compound	growth
Cn1c(O)c(N=O)c(=O)n(C)c1=O	97.1% (inactive) and 98.9% (inactive)
NNc1ccccc1	109% (inactive)
O=C1C=Cc2ccccc2C1=O	90.9% (inactive)
C[C@]12CC[C@H]3[C@@H](CCC4=CC(=O)CC[C@@H]43)[C@@H]1CC[C@@H]2OC(=O)N(CCCl)N=O	69.7% (inactive)
Cc1cc(C(C)(C)c2ccc(O)c(C)c2)ccc1O	89.2% (inactive)
O=[N+]([O-])c1cc[n+]([O-])c2ccccc12	18.7% (inactive)
O=C(CBr)Nc1ccccc1	99.9% (inactive)
CN(C)CC1(N)C(=O)NC(=O)NC1=O	98.1% (inactive)
C/C(=C\c1ccc(Cl)c(Cl)c1)[N+](=O)[O-]	82.8% (inactive) and 103% (inactive)
O=[N+]([O-])c1ccc(N(CCO)CCO)c2c1no[n+]2[O-]	-30.8% (active)
O=[N+]([O-])c1ccc(N2CCOCC2)c2c1no[n+]2[O-]	1.69% (active)
C/C1=C\[C@H](C)C[C@H](C)OC(=O)C[C@H](c2ccc(O)cc2)NC(=O)[C@@H](Cc2c(Br)[nH]c3ccccc23)N(C)C(=O)[C@H](C)NC(=O)[C@@H](C)C1	-40.4% (active)
COc1ccc(/C=C\[N+](=O)[O-])cc1OC	71.2% (inactive) and 94.4% (inactive)
[O-][n+]1ccccc1S	64% (inactive)
COC12c3c(C)cc(O)c4c(=O)occ(c34)C(=O)C1C13COC(=O)c4c(O)cc(C)c(c41)C(=O)C2C3OC(C)=O (stereo not given)	112% (inactive)
COC(=O)C1C(O)C(C)C(O)C(C)/C=C\C=C(C)C(=O)Nc2c(C)c(OC(C)=O)c3c(c2O)C(=O)C(C)=C2OCOC(=C23)C(C)=CC(C)(O)C(O)C(C)C1O (stereo not given)	81.7% (inactive)
C=C1C(=O)O[C@@H]2C[C@@H](C)[C@@H]3C=CC(=O)[C@@]3(C)[C@@H](O)[C@H]12	18.2% (inactive)
CC/C(=C/c1ccc(OC)cc1)[N+](=O)[O-]	90.2% (inactive)
CCOP(=O)(OCC)/C(C#N)=C/c1ccc(Br)cc1	100% (inactive)
O=[N+]([O-])/C=C/c1ccc(Cl)cc1[N+](=O)[O-]	-6.61% (active)
Oc1c(Cl)cc(Cl)c2ccccc12.[Cu+2]	88.9% (inactive)
CN(CCCl)c1ccc(/C=C/C2=[N+](C)c3ccccc3C2(C)C)cc1	60.1% (inactive)
Cc1ccc(NC(=O)CBr)cc1	107% (inactive)
